Among the data in PubChem BioAssay (Tox21) are Potency values, retold here.

Molecules are shown by their SMILES. Inconclusive results are not listed. Entries that show only a call come without a potency. Active and inactive are the calls of the source. Calls follow the shape of the dose curve; as a rule, active = well fitted inhibition curve with a large enough effect in the repeat runs; inconclusive = weak or mixed curves; inactive = no such curve, though single readings can be large or run the other way.
Potency is read from the fitted curve at half-maximal effect.

The nature of the assay: qHTS assay to identify small molecule antagonists of the estrogen related receptor (ERR) signaling pathway (AID 1224819; also: nearly all actives have a fitted effect of over 50% in size). The settings on record: ERR reporter cell line, luciferase inhibition; series mostly up to 46.1 µM. The text has this: National Center for Advancing Translational Sciences [NCATS]
NIH Chemical Genomics Center [NCGC]
U.S. Environmental Protection Agency [EPA]
National Institutes of Environmental Health Sciences [NIEHS]
National Toxicology Program [NTP]
U.S. Food and Drug Administration [FDA]
Estrogen related receptors (ERRs), the first orphan nuclear receptors discovered, play an important role in the control of cellular energy metabolism. ERRs are required for high-energy production in response to the environmental challenges. ERR-alpha was also identified as an adverse marker for breast cancer progression; ERR-alpha-positive tumors have a poor prognosis. To screen and to identify environmental compounds that perturb the ERR signaling pathways could provide valuable information for potential therapeutic or preventive measures in the treatment of metabolic disease. For identifying ERR antagonists, ERR cell line (provided by NTP) has been used to screen LOPAC library.
Tox21 Assay Protocol Summary:
The ERR cells were dispensed at 2,000 cells/5 ul/well in 1536-well white plates using a Multidrop dispenser. After the assay plates were incubated at a 37 C/5% CO2 incubator for 6 hours, 23 nL of compounds dissolved in DMSO, positive and negative controls or DMSO only was transferred to the assay plate by a pin tool. The plates were incubated at 37 C for 18 hours. 4 ul/well of One-Glo reagent was added into the assay plates using a Flying Reagent Dispenser. After 30 min incubation at room temperature, the luminescence intensity in the plates was measured using a ViewLux plate reader.
With `N#C/C(=C\c1ccc(O)c(O)c1)C(=O)c1ccc(O)c(O)c1`, the Potency entry is “inactive”.

On to `NC(N)=N[C@@H](CCC(=O)O)C(=O)O`, for which the Potency entry was “inactive”.

On to `CN(C)C(=O)/N=N/C(=O)N(C)C`, for which the Potency entry is “inactive”.

Consider `O=C1OC(=O)C2C3CCC(O3)C12` (stereo not given), for which the Potency result was “inactive”.

Take `CCN(CC)CCn1c(=O)c(Cc2ccc(OC)cc2)nc2ccccc21`: the Potency entry was “inactive”.

For `COc1cccc(-c2cc(=O)c3ccccc3o2)c1N`, the Potency result is “inactive”.

Regarding `Oc1ccc(-c2nc(-c3ccc(F)cc3)c(-c3ccncc3)[nH]2)cc1`, the Potency is 11.4 µM (active).

For `COc1ccc(CCN(C)CCc2ccc(OC)c(OC)c2)cc1OC`, the Potency entry is “inactive”.

In the case of `COc1cc(SC)ccc1C(=O)N1CCC(Cc2ccccc2)CC1`, the Potency was 20.3 µM (active).

In the case of `COc1cc(N)c(Cl)cc1C(=O)OCCN1CCCCC1`, the Potency result was “inactive”.

In the case of `Cc1ccc2c(c1)C(N1CCN(C)CC1)=Nc1cccnc1N2`, the Potency result was “inactive”.

For `C#C[C@]1(O)CC[C@H]2[C@@H]3CCC4=Cc5oncc5CC4(C)[C@H]3CCC21C` (stereo not given in full), the Potency was 16.8 µM (active).

As for `O=C(O)[C@H]1NCCC[C@H]1C(=O)O`, the Potency result was “inactive”.

Turning to `N=C(N)SCCN`, the Potency result is “inactive”.

Turning to `CCCCCCC/C=C\CCCCCCCCC(=O)O`, the Potency result is “inactive”.

With `CNc1ncnc2c1ncn2[C@@H]1O[C@H](CO)C(O)[C@H]1O` (stereo not given in full), the Potency entry is “inactive”.

`NCCCCN`: the Potency result was “inactive”.

Regarding `OCC1O[C@H](O)C(Cl)C(O)C1O` (stereo not given in full), the Potency result is “inactive”.

Turning to `N#Cc1cc([N+](=O)[O-])c2sc(C(N)=O)[n+]([O-])c2c1`, the Potency entry was “inactive”.

Turning to `COc1cc2c(CCNC(C)=O)c[nH]c2cc1Cl`, the Potency entry is “inactive”.

In the case of `CO/N=C(\C(=O)N[C@@H]1C(=O)N2C(C(=O)O)=C(COC(C)=O)CS[C@H]12)c1csc(N)n1` (stereo in doubt), the Potency result was “inactive”.

For the compound `CSc1nc(N)c2ncn([C@@H]3O[C@H](COP(=O)(O)OP(=O)(O)O)C(O)[C@H]3O)c2n1` (stereo not given in full), the Potency result was “inactive”.

For the compound `Cc1cccc(C)c1OCC(N)C(C)C` (stereo not given), the Potency entry was “inactive”.

As to `CN=c1nc(-c2ccccc2)n(-c2ccccc2)s1`, the Potency entry is “inactive”.

With `CN(C)C(N)=NCCC[C@H](N)C(=O)O`, the Potency entry is “inactive”.

For the compound `CC(=O)NC[C@H]1CN(c2ccc(N3CCOCC3)c(F)c2)C(=O)O1`, the Potency entry is “inactive”.

`COc1cc(OC)cc(-c2cc3cnc(N)nc3nc2NC(=O)NC(C)(C)C)c1`: the Potency was 20.3 µM (active).

As for `NC(=O)C1=CN(C2OC(COP(=O)(O)OP(=O)(O)OC[C@H]3O[C@@H](n4cnc5c(N)ncnc54)[C@H](OP(=O)(O)O)C3O)C(O)C2O)C=CC1` (stereo not given in full), the Potency entry is “inactive”.

Take `Cc1cc(NC(=O)Nc2ccc3c(ccn3C)c2)sn1`: the Potency entry was “inactive”.

`COc1ccc(Br)cc1S(=O)(=O)NC(=O)/C=C/c1ccccc1Cc1ccc2ccccc2c1`: the Potency result was “inactive”.

With `NS(=O)(=O)c1ccc(-n2nc(C(F)(F)F)cc2-c2ccc(Cl)cc2)cc1`, the Potency entry is “inactive”.

With `Fc1ccc(CN(C2=NCCN2)c2c(Cl)cccc2Cl)cc1`, the Potency entry was “inactive”.

As to `Cn1ccnc1`, the Potency result was “inactive”.

Turning to `CCN(c1nc(N)c(C(=O)N=C(N)N)nc1Cl)C(C)C`, the Potency was 9.81 µM (active).

Turning to `COC(=O)C(N)Cc1ccc(Cl)cc1` (stereo not given), the Potency entry was “inactive”.

On to `CCCCCCC(=O)OC1CC(C)(C)NC(C)(C)C1`, for which the Potency entry is “inactive”.

With `COc1cccc(C(=O)NCCN2CCN(c3ccc(Cl)cc3)CC2)c1`, the Potency was 17.4 µM (active).

As for `CC[C@@H](C)[C@H]1O[C@]2(CC[C@@H]1C)C[C@@H]1C[C@@H](C/C=C(\C)[C@@H](O[C@H]3C[C@H](OC)[C@@H](O[C@H]4C[C@H](OC)[C@@H](O)[C@H](C)O4)[C@H](C)O3)[C@@H](C)/C=C/C=C3\CO[C@@H]4[C@H](O)C(C)=C[C@@H](C(=O)O1)[C@]34O)O2`, the Potency is 12.3 µM (active).

Regarding `CCN1C(=O)C=CC1=O`, the Potency entry was “inactive”.

For `C=CCc1cccc(/C=N/NC(=O)CN2CCN(Cc3ccccc3)CC2)c1O`, the Potency is 3.9 µM (active).
